# BoNT-F LC inh: inhibitors of Botulinum neurotoxin F light chain protease; Multiplex microsphere protease cleavage assay, flow cytometry; inhibition, % at 10 µM; 0.22% of 360,000 active; AID 588497; in the data active means inhibition above about 35%, passing the limit was not always enough; inconclusive means no clear call, values can overlap the other calls; further: plate controls were buffer without enzyme for full effect and enzyme alone for no effect
# BoNT-A LC inh2: BoNT A light chain protease inhibition; 0.17% of 360,000 active; inhibition, % at 10 µM; AID 588499; multiplex microsphere protease substrate cleavage, flow cytometry; further: plate controls were buffer without enzyme for full effect and enzyme alone for no effect
# TcdB GH inh: blocks C. difficile toxin B glycohydrolase activity. inhibition, % at 9.99 µM. 0.24% of 350,000 active. P18177. TcdB glycohydrolase enzymatic assay, plate reader. AID 652162; in the data active means inhibition above about 10%
# Anthrax LF prot: inhibitors of Bacillus anthracis lethal factor protease | P15917 | multiplex microsphere protease cleavage assay, LF | inhibition, % at 10 µM | 0.12% of 360,000 active | AID 588501; further: plate controls were buffer without enzyme for full effect and enzyme alone for no effect
# Target sequence (P15917 whole entry, looked up): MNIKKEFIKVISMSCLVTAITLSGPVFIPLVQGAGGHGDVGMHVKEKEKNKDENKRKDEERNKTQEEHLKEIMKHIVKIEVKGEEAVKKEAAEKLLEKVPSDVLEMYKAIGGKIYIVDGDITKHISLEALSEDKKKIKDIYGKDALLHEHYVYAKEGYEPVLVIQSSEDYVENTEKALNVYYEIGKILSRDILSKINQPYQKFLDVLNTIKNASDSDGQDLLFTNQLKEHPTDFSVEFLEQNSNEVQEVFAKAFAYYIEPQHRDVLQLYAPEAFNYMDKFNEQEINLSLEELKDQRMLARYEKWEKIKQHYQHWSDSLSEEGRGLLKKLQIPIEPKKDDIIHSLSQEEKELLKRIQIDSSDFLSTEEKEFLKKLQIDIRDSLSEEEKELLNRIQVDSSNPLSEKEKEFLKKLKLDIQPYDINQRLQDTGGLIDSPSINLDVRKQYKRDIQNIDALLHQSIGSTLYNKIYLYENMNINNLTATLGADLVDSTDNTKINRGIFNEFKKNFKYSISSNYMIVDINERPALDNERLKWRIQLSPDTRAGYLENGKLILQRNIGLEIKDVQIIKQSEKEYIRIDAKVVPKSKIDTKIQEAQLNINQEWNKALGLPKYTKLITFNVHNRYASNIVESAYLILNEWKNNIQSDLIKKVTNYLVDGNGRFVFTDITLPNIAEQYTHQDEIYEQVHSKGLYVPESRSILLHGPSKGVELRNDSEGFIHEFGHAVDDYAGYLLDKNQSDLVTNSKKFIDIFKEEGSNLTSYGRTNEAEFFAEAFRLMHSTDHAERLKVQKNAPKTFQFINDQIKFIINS
# Bead autofluor: compound fluorescence in toxin protease inhibitor counterscreen; compound autofluorescence counterscreen, microsphere flow cytometry; active compounds read high; 3.1% of 360,000 active; fluorescence intensity (test concentration not listed); in the data active means fluorescence intensity above about 16000; inconclusive means no clear call, values can overlap the other calls
# Numbers without * were called inactive; ? = inconclusive; . = not tested or not shown. Only a selection was taken, and hits are over-represented in it overall. Unless noted, no stated cut-off is given here; in the data, active means inhibition above about 30%; inconclusive means no clear call, values can overlap the other calls; inactive means below that.
SMILES,BoNT-F LC inh,BoNT-A LC inh2,TcdB GH inh,Anthrax LF prot,Bead autofluor
COCC(=O)Nc1nc(-c2ccc([N+](=O)[O-])cc2)cs1,-5.4,-0.9,-0.1,0.3,4556
CCOc1cc(C(=O)OCC(=O)c2c(C)[nH]c3ccccc23)ccc1OCC(=O)N1CCOCC1,-0.6,?,.,-7.5,21648*
O=C(Cn1nnc(-c2ccccc2NC(=O)C2CC2)n1)NC1CCCCC1,-12.4,-0.9,.,-3.5,6780
C[C@@H]1CN([C@@H](C)CO)C(=O)c2cc(NC(=O)Nc3ccccc3)ccc2O[C@H]1CN(C)C(=O)Nc1ccc(C(F)(F)F)cc1,.,.,0.9,.,.
Cc1onc(-c2ccccc2)c1C(=O)Nc1nc(-c2cc(F)ccc2F)cs1,-0.8,-0.1,.,-2.6,20225*
COc1ccc(S(=O)(=O)N(C)C[C@@H]2Oc3c(NC(=O)C4CCCCC4)cccc3C(=O)N([C@@H](C)CO)C[C@H]2C)cc1,.,.,1.4,.,.
CC(=NNC(=S)Nc1ccccc1)c1ccccn1,11.0,2.6,-10.8,11.7,4583
CCOC(=O)C1CCCn2c1nc1sc3c(c1c2=O)CCCC3 (stereo unspecified),0.5,-1.4,.,-1.8,23606*
CCC(CC)C(=O)c1c[nH]c(C(=O)NCCCn2ccnc2)c1,-2.0,?,.,-0.1,22434*
C[C@H](CO)N1C[C@H](C)[C@@H](CN(C)Cc2cccnc2)Oc2cc(C#CCN(C)C)ccc2S1(=O)=O,.,.,-0.8,.,.
CCNS(=O)(=O)c1ccc(NC(=O)Cn2nc(C(F)(F)F)cc2C)cc1,-6.5,-0.5,.,-0.3,2854
COc1ccc(NC(=O)N(C)C[C@H]2OCCCC[C@@H](C)Oc3ccc(NC(=O)Nc4ccc(C(F)(F)F)cc4)cc3C(=O)N([C@@H](C)CO)C[C@@H]2C)cc1,.,.,-0.1,.,.
CC1=CC(C)(C)Nc2ccc(OC(=O)CCN3C(=O)c4ccccc4C3=O)cc21,-6.3,-1.4,0.5,-4.3,2940
CCOC(=O)C(C(=O)OCC)=C1OC(=O)c2ccccc21,-0.9,-0.3,.,-1.9,23965*
CC1(C)CC(CCC(=O)Nc2ccc(S(N)(=O)=O)cc2)C(=O)O1 (stereo unspecified),-2.8,?,.,-2.5,22673*
COc1ccc(C2C(C(=O)OCC3CCCO3)=C(C)NC3=C2C(=O)CC(c2ccco2)C3)cc1O (stereo unspecified),-1.1,-0.5,.,-2.4,23267*
Cc1occc1C(=O)N1CCN(S(C)(=O)=O)CC1,0.3,0.6,.,-4.4,10994
N#Cc1cc2c(nc1SCC(=O)Nc1cc(Cl)cc(Cl)c1)C1CCN2CC1,5.2,3.9,1.5,-6.0,20731*
CN(C(=O)CN1CCC(NC(=O)C2CCCCC2)CC1)C1CCCCC1,-4.5,-1.7,.,-3.1,23953*
COc1ccc(OC)c(NC(=O)Nc2ccc(Cl)cc2)c1,-2.1,-1.2,.,-0.4,6037
CCc1sc(C(=O)Nc2ccsc2C(=O)OC)cc1Br,-4.1,-0.3,.,-4.5,16369*
CCc1ccc(C(=O)COc2ccc(NC(C)=O)cc2)cc1,-2.0,0.0,.,-1.0,24015*
CC1=NC(=O)C(N=Nc2cccc(O)c2)N1c1ccccc1 (stereo unspecified),-6.3,-3.8,.,-9.3,16879*
COc1ccc(CCCc2nnc(SCC(=O)Nc3cccc(C)c3)o2)cc1,-5.7,-0.1,0.5,-1.1,8263
COc1cc(/C=C/C(=O)NCCn2c(C)cc3ccccc32)cc(OC)c1OC,0.6,0.7,0.5,0.2,6130
SMILES,BoNT-F LC inh,BoNT-A LC inh2,TcdB GH inh,Anthrax LF prot,Bead autofluor
Cc1ccc(OC(=O)CCC(=O)OCCCC(F)(F)C(F)(F)F)cc1,-4.4,-2.0,.,-0.7,24380*
C[C@H]1CCCCO[C@H](CN(C)C(=O)c2ccncc2)[C@@H](C)CN([C@@H](C)CO)C(=O)c2cc(NS(=O)(=O)c3ccc(Cl)cc3)ccc2O1,.,.,1.0,.,.
CCOC(=O)c1cccc(NC(=O)/C=C/c2cccc([N+](=O)[O-])c2)c1,2.5,0.5,.,-0.6,19203*
CO[C@H](CN(C)Cc1nccs1)[C@@H](C)CN([C@@H](C)CO)S(=O)(=O)c1ccc(C)cc1,.,.,0.0,.,.
C[C@@H]1CN([C@@H](C)CO)S(=O)(=O)c2ccc(-c3cccnc3)cc2O[C@@H]1CN(C)C,.,.,0.6,.,.
CCOC(=O)CSc1nc2ccsc2c(=O)n1C1CCN(C(=O)OCC)CC1,0.1,-0.1,1.7,-3.6,8035
COC(=O)c1c(NC(=O)CCCC(=O)O)sc2c1CCC2,0.7,-0.7,0.7,-0.3,22669*
COc1ccc(C(=O)Nn2c(SCC(=O)c3ccc(Cl)cc3)nc3ccccc3c2=O)cc1,-0.4,0.2,.,-1.0,20288*
Cc1ccc(S(=O)(=O)NC(=O)c2cccn2C)cc1,-0.9,0.4,.,-0.2,16326*
CCCOc1ccc(-c2nc(=S)[nH][nH]2)cc1,-0.9,?,.,-2.8,22693*
NC(=O)c1nsc(C(=O)N(Cc2ccc(F)cc2)C(C(=O)NC2CCCC2)c2ccco2)c1N (stereo unspecified),8.9,3.7,1.4,-0.2,3733
CCOC(=O)c1oc2nc(CC(C)C)c3c(c2c1N)CCC3,1.6,-0.6,1.2,-2.6,20183*
O=C1CCC(=O)N1c1ccc(S(=O)(=O)Nc2ccc(Br)cc2)cc1,-2.3,-0.2,-10.2,-1.7,4265
CCOC(=O)C1=C(Cc2ccc(Cl)cc2)C(=O)c2ccccc2C1=O,-9.9,2.9,.,-9.0,23250*
O=C(N/N=C/c1ccco1)c1cccc(S(=O)(=O)Nc2ccccc2Cl)c1,8.1,0.6,.,0.7,2579
Cc1nnc(SCc2ccc3c(c2)OCO3)s1,3.2,2.8,.,-8.0,21079*
CCSc1nc2sc3c(c2c(=O)n1-c1ccccc1)CCN(C(C)C)C3,46.5*,56.6*,0.2,3.8,6785
C[C@H](CO)N1C[C@H](C)[C@@H](CN(C)C(=O)NC2CCCCC2)Oc2ccc(NC(=O)CCCN(C)C)cc2C1=O,.,.,-1.8,.,.
CC(C)Cc1nc2oc3c(NCc4cccnc4)ncnc3c2c2c1CCC2,-0.9,0.4,1.4,-6.7,9172
CCCCSc1nc2sc3c(c2c(=O)n1-c1ccccc1)CCN(C)C3,21.0,52.0*,1.4,13.9,4210
CCOC(=O)CSc1nc(-c2ccccc2)nc2ccccc12,2.8,3.8,.,-2.0,21864*
CCNC(=O)[C@@H]1[C@@H](CO)[C@@H]2Cn3c(cccc3=O)[C@@H]2N1C(=O)CC1CC1,.,.,1.5,.,.
COc1ccc(NC(=O)N(C)C[C@H]2Oc3ccc(NS(C)(=O)=O)cc3C(=O)N([C@@H](C)CO)C[C@@H]2C)cc1,.,.,-0.9,.,.
COc1ccc(NC(=O)c2cc(S(=O)(=O)N3CCOCC3)ccc2C)cc1S(=O)(=O)N1CCCCC1,2.9,0.0,1.0,2.4,3883
CCOc1cc(/C=N\n2nnnc2N)ccc1O,-4.3,-1.6,22.6*,5.4,3534
CC1(C)C(C=C(Cl)Cl)C1C(=O)N1CCN(c2ccccc2)CC1 (stereo unspecified),-0.7,1.4,.,-4.6,22705*
Cc1ccc(C(=O)NN2CCOCC2)cc1,0.1,?,.,0.6,19445*
